# Source: PubChem (several laboratories)
# Only some compounds are listed: those with a hit (about 3.2% of all), similar ones and a draw of the others.
# CHT allo act = allosteric activators of human choline transporter CHT. B-score at 10 µM. hit rate 0.49% among 310,000. AID 488977. CHT-expressing cells, membrane potential dye, choline EC20; active compounds read high; LV-AA mutant CHT in HEK293 cells;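 active = initial fluorescence not abnormally high and integrated response B-score, plate-corrected, over 3 SD above library mean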
# CHT block = human CHT choline transport inhibition. CHT-expressing cells, membrane potential dye, choline response; active compounds read low. B-score at 10 µM. hit rate 0.86% among 310,000;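 active = B-score over 3 SD under the library average, and starting fluorescence ratio not unusually high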;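 note: choline stimulus applied at its EC90 after an EC20 pre-addition; B-score computed on integrated fluorescence ratio after choline addition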
# ANO1 activ = mouse TMEM16A channel activation, primary screen | B-score at 10 µM | hit rate 0.3% among 340,000 | HEK293 TMEM16A/YFP-H148Q/I152L, iodide quench fluorescence; active compounds read low | AID 623877 | Q8BHY3;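 active = fluorescence-ratio B-score plate-corrected deviation score at least 3 library SD below zero, with starting fluorescence score within 5 deviations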;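 note: channel opened by trigger with iodide after compound preincubation; score built on the fluorescence ratio of max minus min over baseline; more negative score means more quench and so TMEM16A activation or potentiation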
# Target sequence (Q8BHY3 whole entry, looked up): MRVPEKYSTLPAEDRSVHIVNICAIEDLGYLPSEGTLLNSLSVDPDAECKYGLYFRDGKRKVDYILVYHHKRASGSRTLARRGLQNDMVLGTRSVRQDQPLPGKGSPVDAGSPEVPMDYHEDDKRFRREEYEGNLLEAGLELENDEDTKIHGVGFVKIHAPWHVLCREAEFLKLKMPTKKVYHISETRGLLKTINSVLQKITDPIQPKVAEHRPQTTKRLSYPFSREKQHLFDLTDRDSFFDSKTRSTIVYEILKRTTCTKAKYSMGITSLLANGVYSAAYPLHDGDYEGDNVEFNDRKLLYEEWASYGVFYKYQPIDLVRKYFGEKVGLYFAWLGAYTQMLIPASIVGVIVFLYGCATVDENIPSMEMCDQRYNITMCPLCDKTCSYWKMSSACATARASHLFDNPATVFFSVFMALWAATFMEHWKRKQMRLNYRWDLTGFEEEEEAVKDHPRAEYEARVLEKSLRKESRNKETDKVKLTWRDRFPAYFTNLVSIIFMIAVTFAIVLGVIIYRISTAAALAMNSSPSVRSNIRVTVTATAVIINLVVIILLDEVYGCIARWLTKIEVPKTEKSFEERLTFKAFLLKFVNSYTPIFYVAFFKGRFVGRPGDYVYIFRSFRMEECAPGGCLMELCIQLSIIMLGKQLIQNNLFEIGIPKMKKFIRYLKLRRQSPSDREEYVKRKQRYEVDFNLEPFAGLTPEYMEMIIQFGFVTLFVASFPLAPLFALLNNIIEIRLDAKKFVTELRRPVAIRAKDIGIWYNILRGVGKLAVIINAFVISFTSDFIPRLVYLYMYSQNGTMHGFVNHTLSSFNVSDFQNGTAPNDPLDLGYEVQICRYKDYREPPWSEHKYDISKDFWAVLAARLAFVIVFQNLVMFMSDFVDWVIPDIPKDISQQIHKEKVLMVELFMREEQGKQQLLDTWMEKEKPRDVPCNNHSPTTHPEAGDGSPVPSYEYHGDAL
# HDAC3 inh = human HDAC3 inhibition. O15379. recombinant HDAC3, fluorogenic peptide/trypsin coupled, fluorescence. inhibition, % at 8.3 µM. hit rate 0.15% among 320,000; in the data active = inhibition above about 26%, passing the limit was not always enough
# TMEM16A inh = blocks the mouse calcium-activated chloride channel TMEM16A; HEK293 TMEM16A/YFP iodide influx fluorescence, ionomycin; normalized B-score (activity score, 25-100; higher = stronger inhibition) at 10 µM; hit rate 1.2% among 310,000; AID 588511;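 active = ratio plate-corrected score three or more library SD toward inhibition, starting fluorescence score within five deviations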;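 note: score derived from kinetic fluorescence span divided by baseline fluorescence per well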
# PHOSPHO1 inh = inhibitors of human PHOSPHO1 phosphatase; Q8TCT1; recombinant PHOSPHO1, absorbance phosphatase assay; inhibition, % at 13.3 µM; hit rate 1.1% among 290,000; AID 1565; in the data active = inhibition above about 60%
# CHT activ conf = confirmation of human choline transporter (CHT) activators; CHT-expressing cells, membrane potential dye fluorescence (FDSS); % of choline EC20–EC90 response window; HEK293 expressing CHT LV-AA mutant; choline added at its EC20; AID 504833; activation, % at 10 µM; shares compounds with CHT allo act; hit rate 91% among 2,500;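 active = primary screen active, with duplicate mean activation above negative control mean plus 3 SD, cut at about 11% in these data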
# HEK293 MP dye = activity in parental HEK293 cells lacking CHT | shares compounds with CHT allo act | membrane potential dye fluorescence (FDSS); measured after EC20 choline addition | ratio readout change at 10 µM, hits read low | hit rate 62% among 2,500;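 active = duplicate-averaged ratio beyond 3 SD from buffer wells, up or down, though filed actives are nearly all decreases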
# Numbers without * were called inactive; i = inactive; ? = inconclusive; · = not tested or not shown; ! = not confirmed by another sample.
SMILES,CHT allo act,CHT block,ANO1 activ,HDAC3 inh,TMEM16A inh,PHOSPHO1 inh,CHT activ conf,HEK293 MP dye
COc1ccc(CC(=O)Nc2ccccc2NC(=O)Cc2ccc(OC)cc2)cc1,i,i,i,1,i,26,·,·
CCn1c(SCC(=O)Nc2nccs2)nnc1-c1ccc(C)cc1,i,i,i,-5,i,7,·,·
CCCCOc1ccc(CSCCNC(=S)Nc2ccccc2)cc1,i,i,i,7,i,-4,·,·
CCN(CC)S(=O)(=O)c1ccc(/C=C/C(=O)OCC(=O)Nc2cccc3ccccc23)cc1,i,i,i,6,i,-6,·,·
CC(C)(C)NCCOCCOc1ccccc1-c1ccccc1,i,i,i,·,i,-1,·,·
O=C(Cn1cnc2ccccc2c1=O)N1CCOCC1,i,i,i,1,i,6,·,·
O=C(CCCCCCCCC(=O)N1CCCCC1)N1CCCCC1,·,·,i,·,·,·,·,·
COc1ccc(OC)c2c(C)cc(NCCN3CCOCC3)nc12,9.2*,i,i,-7,i,11,65*,-60*
COc1ccc(-n2c(-c3ccc(Cl)cc3)c[n+]3c2CCCCC3)cc1,12*,i,i,-1,i,-35,44*,i
Cc1nnc(C)n1/N=C/c1cc2ccccc2nc1Cl,8.6*,i,i,4,i,12,51*,-55*
O=C(COC(=O)Cc1ccc(Cl)cc1)Nc1ccccc1-c1ccccc1,i,i,i,6,i,9,·,·
O=C(Cc1ccccc1)NC(=S)Nc1ccc(OC(F)F)cc1,i,i,i,3,i,-7,·,·
Cc1ccc(-c2cn(-c3ccccc3)c3[n+]2CCCS3)cc1,6.6*!,i,i,-6,i,9,50*,-23*
CC(=O)c1cccc(Nc2nc(=O)c3cccnc3s2)c1,7*,i,i,2,i,16,48*,-44*
Cn1c(=O)c(Cc2ccccc2)c(O)c2ccccc21,i,i,i,-2,i,12,·,·
CN(C1CCCCC1)S(=O)(=O)c1ccc2c(c1)c(=O)c(C(=O)NCCN1CCCC1)cn2C,i,i,i,?,i,15,40*,-37*
Cc1ccc(-n2c(C)cc(/C=N/NC(N)=S)c2C)cc1,14*,i,i,11,i,18,33*,i
Cn1c(C(=O)NCCCN2CCc3ccccc3C2)cc2c(=O)n(C)c3ccccc3c21,i,i,i,-6,i,-3,25*,-27*
N#Cc1ccc(-c2cn(-c3ccccc3)c3[n+]2CCCS3)cc1,10*,i,i,-17,i,-2,62*,-65*
COc1cc(CCC(=O)NNC(=O)c2ccc(Cl)cc2)cc(OC)c1OC,i,i,i,-1,i,15,·,·
Cc1n[nH]c(=S)n(/N=C/c2cccc([N+](=O)[O-])c2)c1=O,i,i,i,-15,i,12,·,·
CC1CCN(Cc2c(C(=O)N/N=C/c3ccc(C(C)(C)C)cc3)nnn2-c2nonc2N)CC1,7*,i,i,2,i,44,14*,i
CC(C)c1ccc(NC(=O)C2CCN(c3ncnc4c3nc3n4CCCCC3)CC2)cc1,i,i,i,2,i,3,·,·
CC(NC(=O)Cn1c(NCCO)nc2ccccc21)C1CC2CCC1C2 (centres undefined),i,i,i,0,i,53,38*,i
Cc1ccc(-n2cccn2)c(CN2CCCC(C(=O)c3sccc3C)C2)c1 (centres undefined),i,i,i,·,i,-12,·,·
SMILES,CHT allo act,CHT block,ANO1 activ,HDAC3 inh,TMEM16A inh,PHOSPHO1 inh,CHT activ conf,HEK293 MP dye
COc1c2occc2c(OC)c2c(=O)cc(C)oc12,i,i,i,-1,i,-28,34*,-38*
CC(C)(C)NC(=O)Cn1c(SCC(=O)NC2CC2)nc2ccccc21,i,i,i,10,i,2,·,·
C/C(Cn1nnc([N+](=O)[O-])n1)=N\NC(=O)c1ccccc1Cl,i,i,i,-1,i,34,·,·
CCCCN1CC(O)=C(c2nc(-c3ccc(Cl)cc3)cs2)C1=N,i,i,i,3,i,14,·,·
Cc1ccsc1C(=O)C1CCCN(Cc2cccn2-c2ccc(Cl)cn2)C1 (centres undefined),16*,i,i,12,i,44,49*,i
COc1cccc(C(=O)C2CCCN(Cc3cccn3-c3ccccn3)C2)c1 (centres undefined),9.7*,i,i,1,i,30,46*,-26*
CCN1CCN(c2nc3c(C)cccn3c(=O)c2/C=C(\C#N)C(=O)NCCOC)CC1,8.7*,i,i,-177,i,-3,60*,-62*
COc1ccc(C(=O)Nc2ccc(-c3ccc(C)o3)cc2)cc1S(=O)(=O)N1CCOCC1,i,i,i,-2,i,15,·,·
CCOC(=O)C1CCN(Cc2nc3ccccc3c(=O)n2-c2ccc(F)cc2)CC1,i,i,i,2,i,-7,·,·
CCN1C(N(C)CCc2cccs2)=N[C@@H](c2ccccc2)C(C(=O)OC)=C1C,13*,i,i,-3,i,-114,26*,i
CCCOC(=O)c1c(N)sc2c1CCC2,i,i,i,-2,i,27,·,·
CSc1nc2c(c(=O)[nH]c(=O)n2C)n1Cc1ccc(Cl)cc1,i,i,i,1,i,-18,·,·
CCOC(=O)Nc1ccc2c(c1)N(C(=O)CN1CCN(C)CC1)c1ccccc1CC2,i,i,i,-3,i,-2,·,·
Cc1ccc(S(=O)(=O)N2CCC(C(=O)Nc3nnc(-c4ccco4)s3)CC2)cc1,i,i,i,-2,i,-16,·,·
CCCCN(CC(=O)Nc1c(C)cccc1CC)C(=O)SCC,9.1*,i,i,-6,i,8,13*,i
Cc1ccc([N+](=O)[O-])c(C(=O)N/N=C/c2cccnc2)c1,i,i,i,8,i,33,61*,-41*
C[C@@H](C(=O)NCCc1ccccc1)N1C(=O)N2CCc3c([nH]c4ccccc34)[C@@]2(C)C1=O,i,i,i,4,i,18,·,·
